Hit rate of the full screen: of about 310,000 compounds, about 410 (0.13%) were called active. Not shown: some 2% with an inconclusive outcome. No rule for the calls is given here. A selection follows. Measured potencies and affinities stand elsewhere.
assay: RSV antiviral activity via CPE protection, HEp-2 cells, primary 10 µM value included (AID 2391); conditions: RSV-induced CPE inhibition, at 10 µM, stronger effect = higher value

CPE inhibition, inactive:
CCOc1ccc(C(C(=O)NC2CCCC2)N(CCOC)C(=O)CNC(=O)c2ccco2)cc1 (centres undefined) 0.14%
CS(=O)(=O)c1ccc(Cl)c(NC(=O)CSc2n[nH]c(N)n2)c1 -0.18%
CCN(c1ccccc1)S(=O)(=O)c1ccc(OC)c(NC(=O)Cc2ccc(F)cc2)c1 13.4%
CCN(c1ccccc1)S(=O)(=O)c1ccc(Cl)c(NC(=O)CSc2nncn2C)c1 4.02%
CCC(C)NCC(=O)Nc1cc(S(=O)(=O)N(CC)c2ccccc2)ccc1Cl (centres undefined) 10.6%
Nc1nc(SCC(=O)Nc2cc(S(=O)(=O)N3CCOCC3)ccc2Cl)n[nH]1 0.46%
CCN(c1ccccc1)S(=O)(=O)c1ccc(OC)c(NC(=O)Cc2ccc(OC)c(OC)c2)c1 8.13%
CCN(c1ccccc1)S(=O)(=O)c1ccc(Cl)c(NC(=O)CSc2nncs2)c1 14.1%
CCN(c1ccccc1)S(=O)(=O)c1ccc(Cl)c(NC(=O)CSc2nnc(C)s2)c1 17.6%
CCC(=O)NC(=S)Nc1ccc2oc(-c3ccc(OC)cc3)nc2c1 -0.44%
Cc1[nH]c2c(Cl)cccc2c(=O)c1CN1CCCCCC1 -1.59%
CC(=O)c1ccc(C(=O)NC2CCCN(Cc3ccccc3F)C2)cc1 (centres undefined) -0.91%
Cc1nc(N)nc(N/N=C/c2c(F)cccc2Cl)n1 0.02%
O=C1CS/C(=N/N=C\c2ccn[nH]2)N1 6.91%
Cc1c(C(=O)O)cccc1-c1ccc(/C=N/n2cnnc2)o1 0.79%
COc1ccc(C(=O)OCC(=O)N(C)C2CCS(=O)(=O)C2)cc1Br (centres undefined) 1.57%
CCOC(=O)c1c(CC(C)C)csc1NC(=O)COC(=O)c1cc(OC)c(OC)cc1[N+](=O)[O-] 3.28%
Cc1cc(C(=O)O[C@H]2[C@H](Cc3ccccc3)NS(=O)(=O)[C@H]3C[C@@H]4C=C[C@]23O4)ccc1[N+](=O)[O-] 1.3%
C[C@@H]1NS(=O)(=O)[C@H]2C[C@@H]3C=C[C@]2(O3)[C@H]1OC(=O)Nc1ccc(C(F)(F)F)cc1[N+](=O)[O-] 0.31%
CCN(Cc1ccccc1)C(=O)Cc1c[nH]c2ccccc12 4.41%
O=[N+]([O-])c1ccc(-c2ccc(/C=N/O)o2)cc1 11.6%
Cc1ccc(-c2ccc(/C=N/NC(=S)Nc3ccccc3)o2)cc1[N+](=O)[O-] 17.4%
CC(=O)Nc1ccc(NC(=O)CSc2ccc(-c3ccc4c(c3)OCO4)nn2)cc1 3.37%
CCOC(=O)C1CCCN(c2c(Nc3ccc(C)c(C)c3)c(=O)c2=O)C1 (centres undefined) 1%
COc1cccc(OCCCN2CCN(S(=O)(=O)c3ccc(NC(C)=O)cc3)CC2)c1 3.71%
CCc1c(C(=O)Nc2cc(C)cc(C)c2)[nH]c(C)c1C(C)=O 2.64%
COc1ccc(C(CNC(=O)COc2ccccc2)N2CCCCC2)cc1 (centres undefined) 0.71%
COc1ccc(C(CNC(=O)Cc2ccccc2)N2CCCCC2)cc1 (centres undefined) -0.35%
NC(=O)c1ccsc1NC(=O)COC(=O)c1nc(Cl)ccc1Cl -1.24%
c1ccc(N2CCN(c3nc4ccccc4[nH]3)CC2)nc1 -2.6%
COc1ccccc1N1CCN(Cc2nc3ccccc3[nH]2)CC1 1.74%
c1ccc2[nH]c(CN3CCCCCC3)nc2c1 0.95%
Oc1ccc(N2CCN(Cc3nc4ccccc4[nH]3)CC2)cc1 13.2%
COC(CNS(=O)(=O)c1cccc2nonc12)OC 3.28%
CCN(CC(=O)Nc1c(F)cccc1F)C(=O)c1ccc(N2CCCCC2)c([N+](=O)[O-])c1 5.38%
Cc1csc(NC(=O)c2ccc[nH]c2=O)n1 0.61%
COc1ccc(OCCOC(=O)C(C)NS(=O)(=O)c2ccc(NC(C)=O)cc2)cc1 (centres undefined) 0.13%
CCOC(=O)N1CCN(CC(=O)Nc2nc3ccc(OC)cc3s2)CC1 10.2%
O=c1c2ccccc2nc(SCc2ccc([N+](=O)[O-])cc2)n1CCCO 4.2%
CCn1c(SCC#N)nc2ccccc2c1=O 1.07%
CCC(Sc1nc2ccccc2c2nc3ccccc3n12)C(=O)NCc1ccco1 (centres undefined) -0.18%
O=C(CSc1nc2ccccc2n1CC(=O)NCc1ccccc1)NCc1ccco1 -0.09%
Cn1c(SCC#N)nc2ccccc2c1=O 2.04%
Cc1cccc(C(=O)O/N=C/c2c(N3CCOCC3)n(C)c3ccccc23)c1 -0.89%
COC(=O)Cc1c(C)c2ccc(OC3CCCCC3=O)cc2oc1=O (centres undefined) 6.9%
CN(C)c1ccc(NC(=O)CSc2nc(C3CC3)nc3ccccc23)cc1 3.13%
CCC(C)NC(=O)c1nc2c(nnn2Cc2ccccc2Cl)c(=O)[nH]1 (centres undefined) 1.33%
CC1C2C(C)N(C)C(=O)N(C)C2N(C)C(=O)N1C (centres undefined) 2.07%
CCOc1ccc2nc(NC(=O)C(NS(=O)(=O)c3cccs3)C(C)C)sc2c1 (centres undefined) 19.6%
CCOc1ccc2nc(NS(=O)(=O)c3cccs3)sc2c1 1.43%
CC1(C(=O)Nc2nc3ccccc3s2)CC1(Br)Br (centres undefined) 9.49%
CCCC(=O)Nc1nc2ccc(OCC)cc2s1 2.67%
C/C(=N/NS(C)(=O)=O)c1ccc2ccccc2c1 -0.76%
CC(C)C(=O)Nc1cccc(-c2cnc3ccccc3n2)c1 -1.56%
O=C(NNC(=O)C1CC1c1ccccc1)Nc1ccccc1 (centres undefined) 1.51%
Cc1cc(N2CCOCC2)n2cc(-c3ccccc3)nc2n1 1.5%
Cc1cc(N2CCN(c3ccccc3Cl)CC2)n2cc(-c3ccccc3)nc2n1 5.23%
CCCC(=O)N/C(N)=N/c1nc(C)c2ccccc2n1 0.78%
N#CCCn1cc(CNC2CCC(O)CC2)c2ccccc21 (centres undefined) 2.18%
Cn1nc(SCC(=O)O)sc1=S -0.46%
Cc1ccc2cc(CN(Cc3ccco3)C(=S)NCC3CCCO3)c(=O)[nH]c2c1C (centres undefined) 2%
Cc1ccc2cc(CN(CC3CCCO3)C(=S)NCc3ccco3)c(=O)[nH]c2c1 (centres undefined) 1.42%
COc1ccc(C(=O)COC(=O)CCn2nnc(-c3cccs3)n2)cc1 1.36%
NC(=O)C1CCN(c2ccc(C(F)(F)F)cc2[N+](=O)[O-])CC1 16.8%
O=[N+]([O-])c1cc(C(F)(F)F)ccc1N1CCCC(O)C1 (centres undefined) 9.15%
COCC1CCN(C(=O)C2CCC(=O)N(Cc3cccc(F)c3)C2)CC1 (centres undefined) 2.17%
c1csc(-c2nn3c(Cn4nnc5ccccc54)nnc3s2)c1 26.6%
c1ccc2c(c1)ncn2Cc1nnc2sc(-c3ccncc3)nn12 -0.84%
c1ccc(Cc2nn3c(Cn4cnc5ccccc54)nnc3s2)cc1 5.56%
c1ccc2c(c1)nnn2Cc1nnc2sc(-c3ccncc3)nn12 1.65%
Clc1cccc(-c2nn3c(Cn4cnc5ccccc54)nnc3s2)c1 34%
c1cncc(-c2nn3c(Cn4cnc5ccccc54)nnc3s2)c1 15.6%
Cc1ccc[n+](C(C)C(=O)Nc2ccc(C)c([N+](=O)[O-])c2)c1 (centres undefined) 0.22%
COc1cccc(NC(=O)CNc2cc(S(=O)(=O)N3CCOCC3)ccc2N2CCCC2)c1 -0.7%
CC(C)(C)C(=O)NC(=S)NCCc1ccccc1 2.62%
CC(C)(C)CC(=O)NC(=S)NCc1ccccc1 5.07%
COc1ccc(/C(C)=N/OCC(=O)N=Nc2c(O)[nH]c3ccc(Br)cc23)cc1 4.9%
O=C(Nc1ccc(F)cc1F)C1CC(=O)N(Cc2ccccc2)C1 (centres undefined) 0.74%
CCc1c(C)nc2ncnn2c1N1CCC(C(=O)NCc2cccs2)CC1 11%
O=C(NC(=S)NNC(=O)c1ccccc1O)c1cccc([N+](=O)[O-])c1 16.2%
CCn1c(C2CC(=O)N(Cc3ccccc3)C2)nc2ccccc21 (centres undefined) 1.99%
C=CCN1CC(c2nc3ccccc3n2CCOc2ccccc2)CC1=O (centres undefined) 0.6%
Cn1c(SCC(=O)NC2CCCC2)nnc1-c1ccncc1 0.88%
COc1ccc(C(=O)Nc2cccc(C(=O)N3CCCCC3)c2)cc1 3.16%
Cc1ccccc1Nc1nc(N)nc(COC(=O)c2cccn2C)n1 4.72%
CCc1ccccc1Nc1nc(N)nc(COC(=O)c2c(C)noc2C)n1 3.24%
Cc1cc(C)nc(-n2nc(C)c(Oc3ccccc3O)c2C)n1 1.29%
Cc1nn(-c2ccccn2)c(C)c1Oc1ccccc1O 0.08%
CCC(=O)c1ccc(OCC(=O)N(C)CC(=O)Nc2cccc(F)c2)cc1 -0.9%
CC(=O)Nc1ccc2c3c(cccc13)CC2 3.08%
Cc1cccc(NC(=O)[C@H](Cc2c[nH]c3ccccc23)NC(=O)[C@@H]2Cc3ccccc3CN2)c1 3.9%
COc1ccc(NC(=O)[C@H](Cc2c[nH]c3ccccc23)NC(=O)[C@@H]2Cc3ccccc3CN2)cc1 1.35%
Cc1cc(N2CCOCC2)nc2ccc(NC(=O)CCC(=O)N3CCN(c4ccccc4F)CC3)cc12 13.8%
CC(NC(=O)COc1ccc(Br)cc1)C(=O)O (centres undefined) 0.8%
